# In ChEMBL document CHEMBL3988442, “University of Dundee, Small-Polar-MMV Screening Library” (2021):
# About 1,000 (1.4%) of roughly 69,000 compounds showed an effect of 50% or more. What follows is part of a selection rich in strong results, with near analogues and random picks from the rest.
# System: Leishmania donovani
# Assay: Leishmania intramacrophage assay
# Assay type: functional, organism-based
# Parameters: scale not given: in the data most compounds retested in dose-response had high values
Structure (SMILES),"Percent Effect (30.3 µM, […]) [%]",Percent Effect (30 µM) [%]
CCCc1ccc(C(C)Nc2ncnc3c2CCNC3)cc1 (stereo not drawn),81.31,
Cc1cc2nc(C(C)C)cc(N3CCC(Oc4ncccn4)CC3)n2n1,83.06,
COc1ncccc1C(=O)N1CC[C@]2(C[C@@H](Oc3cccnc3)CO2)C1.O=C(O)C(F)(F)F.O=C(O)C(F)(F)F,31.08,
CCNC(=O)[C@@H]1C[C@H](N)CN1c1cc(C(F)(F)F)nc(N2CCCC2)n1,23.81,
Cc1nc(COC(=O)c2cccc3c2OCCO3)cs1,-13.85,
CCc1nnc2n1CCN(C(=O)c1ccc(-c3ccco3)[nH]c1=O)C2,,4.718
COc1ccc(C(C)NCc2ccnn2C)cc1Cn1cccn1 (stereo not drawn),30.62,
c1ccc(CN2CCC(CCNc3ncnc4c3CCNCC4)C2)cc1 (stereo not drawn),-39.7,
COc1cccc(CCC(=O)N2CCC[C@@H](N)[C@@H]2c2ccccc2F)c1.Cl,36.93,
CCC(Nc1nc(C)nc2onc(C)c12)c1cccs1 (stereo not drawn),50.11,
CCOCC(O)CN1CCN(C(=O)C2CCC2)CC1 (stereo not drawn),23.63,
Cc1nc(CN(C)C)cc(N2CCCC(COc3ccc(F)cc3)C2)n1 (stereo not drawn),-8.427,
O=C(c1nc(N2CCCC2)ncc1Cl)N1CCN(Cc2ccsc2)CC1,1.991,
CCNC(=O)c1ccnc(N2CCCC(COc3ccccc3C)C2)c1 (stereo not drawn),33.05,
CCc1nncn1CCNC(=O)Nc1ccc(OC)c(C)c1,5.132,
COCCc1noc(C2CCN(S(=O)(=O)c3cccs3)CC2)n1,57.18,
CCc1nnc(CNC2CCN(c3ncnc4c(C)csc34)CC2)s1,52.55,

Structure (SMILES),"Percent Effect (30.3 µM, […]) [%]",Percent Effect (30 µM) [%]
Cc1c(-c2c(-c3ccccc3)ncn2[C@@H](C(=O)O)[C@H](C)O)cnn1C,50.58,
c1ccc(CN2CCC(CNc3ncnc4c3CCNCC4)CC2)cc1,-23.91,
CCc1cc(N2CCC(NCCc3nc(C)c(C)s3)CC2)nc(C)n1,22.72,
C[C@H]1C[C@H]2CN(C(=O)c3cccc4c3OCCO4)CC[C@H]2O1,-11.14,
O=C(NCCn1nc2ccccn2c1=O)c1sccc1-c1ccccc1,,25.6
Cc1nn(C)c(C)c1-c1cnc(C2CCCN(S(C)(=O)=O)C2)cn1 (stereo not drawn),19.29,
O=S(=O)(NCCc1c[nH]c2ccc(F)cc12)C1CCOCC1,23.05,
Cc1csc2c(N3CCC(NCCc4ccnn4C)CC3)ncnc12,17.37,
Cn1cc(CN2CC[C@@H]3[C@@H](CCC(=O)N3CC3CCNCC3)C2)cn1,16.61,
COC(C)(C)CC(C)NCc1cc(-c2ccco2)on1 (stereo not drawn),-19.81,
CCOC(=O)c1ccc(NC(=O)c2cc3c([nH]c2=O)CCCC3)cc1,34.55,
CC(C)CN1CCC2(CCN(Cc3nccs3)CC2)C1=O.O=C(O)C(F)(F)F,12.73,
OCc1c(Cl)ncn1-c1ccc(F)cc1,25.45,
Cc1cnn(CCNCC(O)c2ccc(F)c(F)c2)c1 (stereo not drawn),-10.99,
Cc1cc(C)cc(C(=O)NCCS(=O)(=O)N2CCSCC2)c1,-32.85,
O=C(O)C(F)(F)F.O=C(c1cscn1)N1CCCC2(CCN2Cc2cccc(F)c2)C1 (stereo not drawn),40.36,
